In PubChem BioAssay AID1159580 (chemical genetic matrix, 2015):
Where “and” joins values, the source holds several entries; their conditions need not be identical. Identical values can stand only once. The campaign covered roughly 5,500 compounds. About 2,000 (36%) were called active. Roughly 18% stayed inconclusive and do not appear here. No stated cut-off is given here; in the data, active means normalized growth mostly below about 0.91 (no sharp cut-off); inconclusive means no clear call, values can overlap the other calls; inactive means mostly above about 0.92. Some of the results follow.

Experiment: chemical genetic growth profiling, strain panel (AID 1159580);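 further: tested at 20 µM; growth read once vehicle control cultures reached saturation at 30 °C; 1 = growth at the plate median or of vehicle wells; lower values mean less growth of the strain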
Conditions: S. cerevisiae deletion strains, growth OD

Measured: normalized growth

C[C@@H]1CC[C@@]2(OC1)OC1CC3C4CC=C5C[C@@H](O)CC[C@]5(C)C4CC[C@]3(C)C1[C@@H]2C (some centres not stated)
inactive: locus YAL021C, strain ccr4, active compounds read low 1.02 | locus YAL026C, strain drs2, active compounds read low 1.01 | locus YAL030W, strain snc1, active compounds read low 0.996 | locus YBL061C, strain skt5, active compounds read low 0.996 | locus YBR009C, strain hhf1, active compounds read low 1.01 | locus YBR021W, strain FUR4, active compounds read low 1.06 | locus YBR023C, strain chs3, active compounds read low 1 | locus YBR171W, strain sec66, active compounds read low 1 | locus YBR229C, strain ROT2, active compounds read low 1 | locus YBR231C, strain swc5, active compounds read low 0.996 | locus YBR279W, strain paf1, active compounds read low 1 | locus YCL011C, strain gbp2, active compounds read low 1.01 | locus YCL016C, strain dcc1, active compounds read low 0.996 | locus YCL029C, strain bik1, active compounds read low 0.965 | locus YCL061C, strain MRC1, active compounds read low 0.999 | locus YCL069W, strain vba3, active compounds read low 0.995 | locus YCR088W, strain abp1, active compounds read low 1 | locus YDL005C, strain med2, active compounds read low 1 | locus YDL035C, strain GPR1, active compounds read low 1.02 | locus YDL040C, strain nat1, active compounds read low 1 | locus YDL074C, strain BRE1, active compounds read low 1.02 | locus YDL101C, strain DUN1, active compounds read low 0.99 | locus YDL134C, strain PPH21, active compounds read low 0.977 | locus YDL185W, strain tfp1, active compounds read low 0.959 | locus YDL192W, strain arf1, active compounds read low 0.981 | locus YDR001C, strain nth1, active compounds read low 1 | locus YDR069C, strain doa4, active compounds read low 1.01 | locus YDR101C, strain arx1, active compounds read low 0.997 | locus YDR137W, strain rgp1, active compounds read low 0.991 | locus YDR150W, strain NUM1, active compounds read low 0.995 | locus YDR159W, strain sac3, active compounds read low 0.997 | locus YDR162C, strain NBP2, active compounds read low 1.01 | locus YDR195W, strain ref2 0.991 | locus YDR297W, strain sur2, active compounds read low 1.01 | locus YDR318W, strain mcm21, active compounds read low 0.972 | locus YDR334W, strain swr1, active compounds read low 1.01 | locus YDR335W, strain msn5, active compounds read low 1 | locus YDR388W, active compounds read low 0.976 | locus YDR392W, strain spt3, active compounds read low 0.985 | locus YDR502C, strain sam2, active compounds read low 0.986 | locus YEL003W, strain gim4, active compounds read low 1 | locus YEL037C, strain rad23, active compounds read low 0.994 | locus YEL061C, strain CIN8 (second series), active compounds read low 1.01 | locus YER015W, strain faa2, active compounds read low 0.979 | locus YER016W, strain bim1, active compounds read low 0.993 | locus YER110C, active compounds read low 0.969 | locus YER111C, strain swi4, active compounds read low 1.01 | locus YER155C, strain BEM2 (second series), active compounds read low 1.02 | locus YER155C, strain BEM2, active compounds read low 1 | locus YER167W, strain BCK2, active compounds read low 1.01 | locus YFR010W, strain ubp6, active compounds read low 1.01 | locus YGL078C, strain dbp3, active compounds read low 0.973 | locus YGL086W, strain mad1, active compounds read low 0.997 | locus YGL167C, strain pmr1, active compounds read low 0.994 | locus YGL173C, strain kem1, active compounds read low 1.01 | locus YGL227W, strain vid30, active compounds read low 0.978 | locus YGL240W, strain doc1, active compounds read low 0.985 | locus YGL248W, strain PDE1, active compounds read low 1.01 | locus YGL253W, strain hxk2, active compounds read low 1.01 | locus YGR078C, strain PAC10, active compounds read low 0.982 | locus YGR135W, strain pre9, active compounds read low 0.951 | locus YGR252W, strain gcn5, active compounds read low 0.989 | locus YHR013C, strain ard1, active compounds read low 0.986 | locus YHR027C, strain rpn1, active compounds read low 0.986 | locus YHR030C, strain SLT2, active compounds read low 0.994 and 0.991 | locus YHR079C, strain IRE1 (second series), active compounds read low 0.979 | locus YHR079C, strain IRE1, active compounds read low 0.979 | locus YHR094C, strain hxt1, active compounds read low 0.985 | locus YHR129C, strain ARP1, active compounds read low 0.993 | locus YHR142W, strain chs7, active compounds read low 1.01 | locus YHR200W, strain rpn10, active compounds read low 0.999 | locus YIL066C, strain RNR3, active compounds read low 1.01 | locus YIL073C, strain SPO22, active compounds read low 0.882 | locus YIL125W, strain kgd1, active compounds read low 0.985 | locus YIR030C, strain dcg1, active compounds read low 0.96 | locus YJL092W, strain hpr5, active compounds read low 1 | locus YJL095W, strain BCK1 (second series), active compounds read low 0.995 | locus YJL095W, strain BCK1, active compounds read low 0.989 and 0.99 | locus YJL115W, strain asf1, active compounds read low 0.997 | locus YJL129C, strain trk1, active compounds read low 0.97 | locus YJL134W, strain LCB3, active compounds read low 1 | locus YJL154C, strain vps35, active compounds read low 0.998 | locus YJL164C, strain tpk1, active compounds read low 1 | locus YJL166W, strain qcr8, active compounds read low 1.01 | locus YJL168C, strain set2, active compounds read low 0.977 | locus YJL187C, strain SWE1 (second series), active compounds read low 0.988 | locus YJL187C, strain SWE1, active compounds read low 1.02 | locus YJR043C, strain POL32, active compounds read low 1.04 | locus YJR066W, strain TOR1, active compounds read low 0.95 | locus YKL009W, strain mrt4, active compounds read low 0.986 | locus YKL068W, active compounds read low 0.984 | locus YKL085W, strain MDH1 (second series), active compounds read low 0.998 | locus YKL085W, strain MDH1, active compounds read low 0.998 | locus YKL160W, strain elf1, active compounds read low 0.987 | locus YKR001C, strain vps1, active compounds read low 0.985 | locus YKR026C, strain gcn3, active compounds read low 1 | locus YKR091W, strain srl3, active compounds read low 0.996 | locus YLL001W, strain dnm1, active compounds read low 0.997 | locus YLL026W, active compounds read low 1 | locus YLL041C, strain sdh2, active compounds read low 1 | locus YLR027C, strain aat2, active compounds read low 0.993 | locus YLR039C, strain RIC1, active compounds read low 1.05 | locus YLR058C, strain SHM2, active compounds read low 1 | locus YLR102C, strain apc9, active compounds read low 0.986 | locus YLR113W, strain HOG1, active compounds read low 0.964 | locus YLR221C, strain rsa3, active compounds read low 0.989 | locus YLR258W, strain gsy2, active compounds read low 0.995 | locus YLR262C, strain YPT6 (second series), active compounds read low 0.994 | locus YLR262C, strain YPT6, active compounds read low 1.1 | locus YLR268W, strain sec22, active compounds read low 1.01 | locus YLR320W, strain mms22, active compounds read low 0.995 | locus YLR342W, strain FKS1, active compounds read low 0.996 | locus YLR357W, strain rsc2, active compounds read low 1.04 | locus YLR370C, strain arc18, active compounds read low 1 | locus YLR371W, strain rom2, active compounds read low 0.964 | locus YLR384C, strain iki3, active compounds read low 1 | locus YLR418C, strain cdc73, active compounds read low 0.992 | locus YML016C, strain PPZ1, active compounds read low 1.01 | locus YML032C, strain rad52, active compounds read low 0.971 | locus YML120C, strain ndi1, active compounds read low 1 | locus YML124C, strain tub3, active compounds read low 0.978 | locus YMR058W, strain fet3, active compounds read low 1 | locus YMR078C, strain ctf18, active compounds read low 0.951 | locus YMR125W, strain sto1, active compounds read low 0.995 | locus YMR129W, active compounds read low 0.996 | locus YMR205C, strain PFK2, active compounds read low 0.995 | locus YMR223W, strain ubp8, active compounds read low 0.963 | locus YMR231W, strain pep5, active compounds read low 1.02 | locus YMR263W, strain SAP30, active compounds read low 0.988 | locus YMR307W, strain GAS1, active compounds read low 1.24 | locus YNL067W, strain RPL9B, active compounds read low 0.973 | locus YNL071W, strain lat1, active compounds read low 1.01 | locus YNL153C, strain GIM3, active compounds read low 0.99 | locus YNL183C, strain NPR1, active compounds read low 0.964 | locus YNL209W, strain ssb2, active compounds read low 0.997 | locus YNL233W, strain BNI4, active compounds read low 1.01 | locus YNL248C, strain rpa49, active compounds read low 0.999 | locus YNL250W, strain rad50, active compounds read low 0.954 | locus YNL271C, strain bni1, active compounds read low 0.986 | locus YNL298W, strain CLA4, active compounds read low 0.977 | locus YNL307C, strain MCK1, active compounds read low 0.992 | locus YNL322C, strain KRE1 (second series), active compounds read low 0.997 | locus YNR049C, strain mso1, active compounds read low 1 | locus YNR052C, strain pop2, active compounds read low 0.968 | locus YOL012C, strain htz1 1.17 | locus YOL147C, strain pex11, active compounds read low 0.979 | locus YOR001W, strain rrp6, active compounds read low 0.982 | locus YOR061W, strain CKA2, active compounds read low 1.01 | locus YOR069W, strain VPS5, active compounds read low 0.996 | locus YOR070C, strain gyp1, active compounds read low 0.985 | locus YOR080W, strain dia2, active compounds read low 0.999 | locus YOR083W, strain WHI5, active compounds read low 0.983 | locus YOR106W, strain vam3, active compounds read low 0.994 | locus YOR136W, strain idh2, active compounds read low 0.989 | locus YOR144C, strain elg1, active compounds read low 0.99 | locus YOR184W, strain ser1, active compounds read low 1.03 | locus YOR231W, strain MKK1, active compounds read low 0.988 | locus YOR265W, strain rbl2, active compounds read low 1.01 | locus YOR270C, strain vph1, active compounds read low 0.999 | locus YOR290C, strain snf2, active compounds read low 0.949 | locus YOR316C, strain cot1, active compounds read low 0.974 | locus YPL051W, strain arl3, active compounds read low 0.999 | locus YPL055C, strain LGE1, active compounds read low 1.03 | locus YPL078C, strain atp4, active compounds read low 1.01 | locus YPL106C, strain sse1, active compounds read low 1.02 | locus YPL240C, strain hsp82, active compounds read low 0.986 | locus YPL256C, strain CLN2, active compounds read low 0.974 | locus YPR119W, strain clb2, active compounds read low 0.967 | locus YPR141C, strain kar3, active compounds read low 0.951 | locus YPR163C, strain tif3, active compounds read low 0.969 | locus YPR167C, strain met16, active compounds read low 0.983 | strain wtn01, active compounds read low 1.01
